PubChem BioAssay (Tox21)
Records with an inconclusive call do not appear. Calls of active or inactive are those of the source. The call rests on the fitted dose curve.

Biological target: Beta-2 adrenergic receptor (Homo sapiens) (UniProt P07550)
Assay: Adrenergic beta2 receptor (ADRB2) small molecule antagonists, cell-based qHTS assay (AID 1963592); further: nearly all actives have a fitted effect of over 50% in size
Settings: CHO-ADRB2 cells, isoproterenol-stimulated cAMP HTRF ratio, 0.5 h; series mostly up to 92.4 µM; activity change, negative = inhibition: at the top concentration
Excerpt: U.S. Tox21 Program National Center for Advancing Translational Sciences [NCATS] Division of Preclinical Innovation [DPI] U.S. Environmental Protection Agency [EPA] National Institutes of Environmental Health Sciences [NIEHS] National Toxicology Program [NTP] U.S. Food and Drug Administration [FDA] Tox21 Assay Overview: Beta adrenergic receptors (Beta-ARs) belong to the G-protein coupled receptor (GPCR) superfamily, includes three subtypes - beta1, beta2, and beta3. Beta1-AR is the predominant receptor subtype expressed in the heart, and beta2-AR is expressed in the kidney, lung, blood vessel and in the heart, and beta3 is found in the adipocytes. Beta1 and 2 ARs couple to Gs protein and elevate cyclic adenosine mono phosphate (cAMP), which activates protein kinase A and leads to the downstream signaling responsible for the physiological actions. Beta-AR agonists or antagonists are the most prescribed therapeutic agents for heart failure and asthma, and these were one of the first target receptors for the rational drug design. Tox21 10K compound library was screened using the cAMP-Gs dynamic assay (Cisbio Bioassays, Shelton, CT) to identify agonists/antagonists of the Gs-coupled human adrenergic, beta2 receptor (ADRB2) in the CHO-ADRB2 cell line (Codex BioSolutions, Inc. Gaithersburg, MD), which stably over-expresses ADRB2. The principle of cAMP-Gs dynamic assay is based on HTRF technology, which facilitates the fluorescence resonance energy transfer (FRET) between donor Europium cryptate and acceptor d2-labeled cAMP. The cAMP generated within cells competes with the red acceptor, d2-labled cAMP, for binding to the monoclonal anti-cAMP-cryptate (Europium donor). An increase in intracellular cAMP leads to the disruption of FRET signal, and the signal is inversely proportional to the cAMP concentration. Propranolol HCl (Sigma-Aldrich, St. Louis, MO) was used as a positive control in the screening.
Tox21 Assay Protocol Summary: CHO-ADRB2 cells were dispensed at 1,000/well in 4uL assay medium into white/solid 1536-well plates (Greiner Bio-One North America Inc., Monroe, NC) using a Multidrop Combi dispenser (ThermoFisher Scientific, Waltham, MA). The assay plates were incubated at 37C and 5% CO2 for an overnight (18-20hr). Then positive control and test compounds dissolved in DMSO were transferred to the assay plates at 23nL using a Pintool station (Wako, San Diego, CA). Following the compound and positive control transfer, 1uL agonist-stimulation mix containing 1nM Isoproterenol HCl, 100uM IBMX and 25uM Ro-20-1724 was added to each well of the assay plates using BioRAPTR Flying Reagent Dispenser (FRD, Beckman Coulter, Brea, CA). The assay plates were incubated at room temperature for 0.5hr. Then 2.5ul each d2-labled cAMP and anti-cAMP-cryptate solutions were added separately to each well of the assay plates using an FRD and the assay plates were incubated at room temperature for 1hr. The fluorescence signal was measured at two different wavelengths (665nm and 615nm) using an Envision plate reader (Perkin Elmer, Shelton, CT). Data were expressed as the ratio of 665 nm/615 nm.
On the % scale 0 is the no-effect control and ±100 the full control effect; potency means the concentration at half of the fitted maximal effect.

Beta-2 adrenergic receptor (Homo sapiens), sequence (P07550 whole entry, looked up): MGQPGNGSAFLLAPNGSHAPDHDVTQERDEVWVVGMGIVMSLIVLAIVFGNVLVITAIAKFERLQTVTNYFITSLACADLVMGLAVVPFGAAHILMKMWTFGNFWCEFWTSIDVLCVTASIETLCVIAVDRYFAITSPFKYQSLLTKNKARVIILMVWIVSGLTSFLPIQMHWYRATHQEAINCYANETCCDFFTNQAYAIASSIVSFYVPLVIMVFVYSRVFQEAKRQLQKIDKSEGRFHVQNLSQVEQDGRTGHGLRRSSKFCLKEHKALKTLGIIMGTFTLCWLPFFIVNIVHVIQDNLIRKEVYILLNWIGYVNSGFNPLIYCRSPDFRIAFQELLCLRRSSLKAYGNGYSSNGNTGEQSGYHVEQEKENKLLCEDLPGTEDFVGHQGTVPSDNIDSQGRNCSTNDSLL

Structure (SMILES) | activity change, negative = inhibition | Potency
CN(C)C(=O)Nc1cccc(OC(=O)NC(C)(C)C)c1 | 3.97% (inactive) | –
C[C@]12CC[C@@H](O)C[C@@H]1CC[C@@H]1[C@@H]2CC[C@]2(C)C(=O)CC[C@@H]12 | 0.418% (inactive) | –
Cc1ccc2c(c1)C1CN(C)CCC1N2 (stereo not given) | -2.7% [at 19 µM] (inactive) | –
C=C(C)[C@H]1CN[C@H](C(=O)O)[C@H]1CC(=O)O | 17.6% [at 42.5 µM] (inactive) | –
Cc1nc(N(C)C)nc(OC(=O)N(C)C)c1C | 0.789% (inactive) | –
Nc1ccc(Sc2ccc(N)cc2)cc1 | 7.56% (inactive) | –
CCC1(c2cccc(O)c2)CCCCN(C)C1 (stereo not given) | -0.616% [at 42.5 µM] (inactive) | –
CC(C)(C)c1cc([N+](=O)[O-])cc([N+](=O)[O-])c1O | -12.6% (inactive) | –
CCN1CCCC1CNC(=O)C(O)(c1ccccc1)c1ccccc1 (stereo not given) | 3.39% [at 42.5 µM] (inactive) | –
O=C1CN=C(c2ccccc2)c2cc([N+](=O)[O-])ccc2N1 | 4.69% [at 42.5 µM] (inactive) | –
NCCCNCCCN | -0.022% (inactive) | –
O=C(CCCN1CCC2(CC1)C(=O)NCN2c1ccccc1)c1ccc(F)cc1 | – | 1.5 µM (active)
Nc1ccccc1-c1ccccc1 | 8.42% (inactive) | –
Cc1nc(N)nc(N)n1 | 6.61% (inactive) | –
Nc1ccccc1C(=O)OC/C=C/c1ccccc1 | -10.7% (inactive) | –
CCCC(Cn1cncn1)c1ccc(Cl)cc1Cl (stereo not given) | -12.6% (inactive) | –
CC(C)CCCCCCCOP(=O)(Oc1ccccc1)Oc1ccccc1 | -3% (inactive) | –
c1ccc2cc3c(cc2c1)-c1cccc2cccc-3c12 | -24.7% (inactive) | –
CC(C)(C)C(=O)C(Oc1ccc(Cl)cc1)n1cncn1 (stereo not given) | 3.23% (inactive) | –
O=[N+]([O-])c1ccc2ccc3cccc4ccc1c2c34 | -6.5% (inactive) | –

Structure (SMILES) | activity change, negative = inhibition | Potency
C=CC(=O)NCNC(=O)C=C | -11% (inactive) | –
CCOc1cc(C(C)(C)C)ccc1C1COC(c2c(F)cccc2F)=N1 (stereo not given) | 14.7% [at 42.5 µM] (inactive) | –
O=C(OC1CCCCC1)c1ccccc1C(=O)OC1CCCCC1 | 13.1% (inactive) | –
O=[N+]([O-])C(Br)Br | -3.37% (inactive) | –
COc1nn(C(=O)NS(=O)(=O)c2ccccc2OC(F)(F)F)c(=O)n1C | 0.314% (inactive) | –
CN(C)c1ccc(N=Nc2ccccc2)cc1 | 11% (inactive) | –
N#C/C=C/C#N | 6.34% (inactive) | –
CCC(C)(C)C(=O)OC1=C(c2ccc(Cl)cc2Cl)C(=O)OC12CCCCC2 | -8.62% (inactive) | –
O=C(N[C@H]1CN2CCC1CC2)c1cc2ccoc2cn1 | -3.35% (inactive) | –
CCN(CC)CCc1c[nH]c2ccccc12 | -13% (inactive) | –
CC1N=C(N)OC1c1ccccc1 (stereo not given) | -18.1% (inactive) | –
C[C@@H](N)[C@@H](O)c1ccccc1 | -5.72% [at 42.5 µM] (inactive) | –
O=CNC(N1CCN(C(NC=O)C(Cl)(Cl)Cl)CC1)C(Cl)(Cl)Cl (stereo not given) | -15.5% (inactive) | –
O=S1(=O)OCC2C(CO1)C1(Cl)C(Cl)=C(Cl)C2(Cl)C1(Cl)Cl (stereo not given) | 15.1% (inactive) | –
CC(O)C#N (stereo not given) | 1.44% (inactive) | –
CN1CCc2cc3c(cc2C1O)OCO3 (stereo not given) | -2.61% (inactive) | –
CS(=O)(=O)c1ccc(C(=O)C2C(=O)CCCC2=O)c(Cl)c1COCC(F)(F)F | 1.38% (inactive) | –
C=CC(=O)OCC(COC(=O)C=C)(COC(=O)C=C)COC(=O)C=C | 16.1% (inactive) | –
CCOP(=O)(OCC)O/C(=C/Cl)c1ccc(Cl)cc1Cl | -2.21% (inactive) | –
C#CC(O)(C=CCl)CC (stereo not given) | 4.69% [at 42.5 µM] (inactive) | –
